Compound activity as filed in PubChem.
Shown are actives, neighbours in structure and some others; about 19% of the full set was active somewhere.
DT40 TDP1 no CPT: qHTS for Inhibitors of human tyrosyl-DNA phosphodiesterase 1 (TDP1): qHTS in cells in absence of CPT; DT40 Tdp1-/- hTDP1 cells, no CPT, ATP luminescence, 48 h; Potency, µM (series often up to 46.2 µM), for the others: at the highest dose activity change, negative = growth inhibition, usual class: inhibitors; 15% of 420,000 active; AID 686978, 2013; also: potency is read from the fitted curve at half-maximal effect; nearly all actives have a fitted effect of over 55% in size
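Growth of hTDP1-complemented DT40 Tdp1-knockout cells is measured by ATP luminescence after at least 48 hr compound exposure at 37 °C, with DMSO substituting for the 20 nM CPT used in the parallel screen.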
DT40 TDP1 CPT: qHTS for Inhibitors of human tyrosyl-DNA phosphodiesterase 1 (TDP1): qHTS in cells in presence of CPT | chicken DT40 Tdp1-/-;hTDP1 cells + 20 nM CPT, ATP luminescence, 48 h | Potency, µM (series often up to 46.2 µM), without a hit: at the top dose activity change, negative = growth inhibition, usual class: inhibitors | 12% of 420,000 active | AID 686979, 2013; also: potency is read from the fitted curve at half-maximal effect; nearly all actives have a fitted effect of over 55% in size
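Cell growth measured by CellTiter-Glo luminescence after a minimum 48 h, 37 C compound exposure with 20 nM CPT in Tdp1-knockout DT40 cells stably expressing hTDP1, seeded 400/well; qHTS titration format.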
HT1080 IDH1KD tx: qHTS for induction of synthetic lethality in tumor cells producing 2HG: qHTS for the HT-1080-IDH1KD cell line; HT-1080 IDH1 knockdown viability, ATP luminescence, 48 h; Potency, µM (titrated, usually from 46.1 µM), without a hit: at the highest dose activity, negative = toxicity, most hits filed as cytotoxic; 2% of 360,000 active;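 also: potency is read from the fitted curve at half-maximal effect; 0% = DMSO wells and -100% = cell-free medium wells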
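Using the IDH1-knockdown HT-1080 line run in the same batch and compound series as the NT line, viability after 48 h at 37 °C was determined by CellTiter-Glo luminescence and expressed as % activity.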
HT1080-NT tox: qHTS for induction of synthetic lethality in tumor cells producing 2HG: qHTS for the HT-1080-NT fibrosarcoma cell line. HT-1080-NT fibrosarcoma viability, CellTiter-Glo ATP luminescence, 48 h. 1.6% of 360,000 active. Potency, µM (top dose mostly 46.1 µM), for the others: at the top dose activity, negative = less viability, most hits filed as cytotoxic;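 also: NT is the 2HG producing partner of a matched IDH1 knockdown line; potency is read from the fitted curve at half-maximal effect; 0% = DMSO-treated cells and -100% = media-only wells without cells; nearly all actives have a fitted effect of over 55% in size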
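Toxicity toward the 2HG-producing NT line was scored as %Activity, normalised to DMSO and no-cell wells, from CellTiter-Glo luminescence after 48 hours' treatment.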
IL1B secr inh: qHTS for Inhibitors of Inflammasome Signaling: IL-1-beta AlphaLISA Primary Screen; THP-1 LPS/ATP IL-1B secretion, AlphaLISA, 16 h; stronger effect = lower value; activity change, % at 57.5 µM; 4.7% of 360,000 active; in the data active = activity change below about -50%; inconclusive = mostly about -30% to -49%
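Secreted IL-1B measured by AlphaLISA bead assay after 16 h compound exposure of THP-1 cells; compounds (final up to 57.5 uM) added 1 h before LPS (250 ng/mL) and ATP (1.25 mM) stimulation; lower signal means less secretion.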
* marks the source's active call; other numbers are inactive results; ? = inconclusive; / = no result shown; [ ] = dose if it differs, or a comment. Unless noted, calls follow the shape of the dose curve; as a rule, active = well fitted curve in the direction sought with a large enough effect; inconclusive = small, poorly fitted or top-dose-only effect, or another doubt; inactive = no such curve, though single readings can be large; an effect the other way counts as inactive or inconclusive. Unless noted, % is scaled to controls: 0 for no effect and ±100 for the full control effect.

SMILES | DT40 TDP1 no CPT | DT40 TDP1 CPT | HT1080 IDH1KD tx | HT1080-NT tox | IL1B secr inh
COc1cccc(CNC(=O)C(CC(C)C)NS(=O)(=O)c2ccc3c(c2)oc(=O)n3C)c1 (configuration not stated) | -26% | -28% | / | / | /
CC(=O)Nc1ccc2c(=O)n(-c3ccccc3)sc2c1 | 3.3µM* | 2.6µM* | ? | ? | -104*
Cc1cccn2c(=O)cc(COc3cccc(NC(=O)Nc4cccc(Cl)c4)c3)nc12 | -1% | -1% | / | / | /
Cn1c(-c2cccs2)[n+](C)c2ccccc21 | 18µM* | ? | ? | -3% | 7
CC1CCN(S(=O)(=O)c2ccc3ncn(CC(=O)Nc4ccccc4C(F)(F)F)c(=O)c3c2)CC1 | ? | 21µM* | / | / | /
CC1CCCCN1CCCNC(=O)c1ccc(Br)cc1 (configuration not stated) | -22% | 4% | 7% | 0% | 17
Cc1ccc(-c2cc(C(F)(F)F)n3nc(C(=O)N4CCN5CCCC5C4)cc3n2)cc1 (configuration not stated) | ? | ? | ? | ? | -62*
O=C(CSc1nc(-c2cccs2)cc(C(F)(F)F)n1)Nc1cc(OCC(F)(F)C(F)F)cc([N+](=O)[O-])c1 | 12µM* | 8.2µM* | ? | ? | 5
COc1ccccc1-c1ccnc(-n2ncc(C(=O)NC(C)(C)CO)c2C2CC2)n1 | -6% | 3% | / | / | /
CCC(=O)Nc1nnc(SCC(=O)NC2CCCC2)s1 | -2% | -4% | 7% | 10% | -5
O=C(Nc1ccc(NC(=O)C2CC2)nc1)c1ccccc1F | -15% | 5% | 6% | 13% | 7
O=C(CN1C(=O)CSc2ccc(S(=O)(=O)N3CCCC3)cc21)Nc1cccc(Cl)c1 | 23µM* | ? | / | / | /
Cc1cccn2c(=O)nc(SCC(=O)Nc3ccc4c(c3)OCO4)nc12 | -7% | 1% | 5% | -1% | -3
COc1ccc(C(=O)OCC(=O)Nc2c(C)n(C)n(-c3ccccc3)c2=O)cc1 | 10% | 3% | 13% | 6%[9.24 µM] | 15
CCC1CCCCN1C(=O)COC(=O)COc1ccc(Br)cc1 (configuration not stated) | 10% | -10% | -5% | -5% | 0
Cc1cc(C)cc(C(=O)n2nc(C)c(S(=O)(=O)N3CCCCCC3)c2C)c1 | -9% | -11% | / | / | /
CCOC(=O)C1=C(COC(=O)c2ncc(Cl)c(Cl)c2Cl)NC(=O)NC1C (configuration not stated) | 15% | 7% | 0% | 4% | -20
CS(=O)(=O)N(CC(=O)N1CCCCCC1)c1cccc([N+](=O)[O-])c1 | 7% | 2% | 10% | 6% | 1
COc1cccc(COC(=O)C2CC(=O)N(Cc3ccco3)C2)c1OC (configuration not stated) | ? | -22% | -26% | -8% | -13
CCOc1ccc(CCNc2nc3ccc(C)cc3n3cnnc23)cc1OCC | 16µM* | ? | -7% | 17% | 52
O=C(c1cc(-c2ccc(Cl)cc2)on1)N(Cc1cccc(F)c1)Cc1ccco1 | 18µM* | ? | / | / | /
O=c1cc(CN2CCN(c3ccccc3)CC2)c2c(ccc3ccccc32)o1 | ? | ? | 9% | 8% | 8
O=C1/C(=C/c2ccc(Br)cc2)Oc2cc(O)ccc21 | ? | -4% | ? | -20% | 0
Cc1cc(Cl)ccc1OCC(=O)NCCC(=O)O | ? | -20% | -1%[9.24 µM] | -19% | 10
COc1cccc(-c2cn3c(n2)sc2cc(C(=O)NCc4cccs4)ccc23)c1 | 6.5µM* | 13µM* | / | / | /
SMILES | DT40 TDP1 no CPT | DT40 TDP1 CPT | HT1080 IDH1KD tx | HT1080-NT tox | IL1B secr inh
CC(=O)Nc1ccccc1-c1nc2ccccc2n(C(C)C(=O)Nc2cccc(C)c2C)c1=O (configuration not stated) | ? | 21µM* | / | / | /
C[C@@H]1CN([C@@H](C)CO)S(=O)(=O)c2ccc(-c3ccc(C#N)cc3)cc2O[C@@H]1CN(C)Cc1ccccn1 | 13µM* | ? | 0% | -18% | -28
CCN1C(=O)C2(C(C#N)=C(N)Oc3c2c(C)nn3-c2ccccc2)c2ccccc21 (configuration not stated) | 16µM* | 18µM* | ? | -3% | 7
Cc1ccccc1NC(=O)Nc1cccs1 | ? | ? | 0% | 0% | 5
O=C(CSc1nnc(C2CCCCC2)n1Cc1ccccc1)NCc1ccco1 | 16µM* | 16µM* | 0% | 0% | -20
C/C(=N\Nc1nc(C)cc(-c2ccccc2)n1)c1ccccc1 | ? | ? | ? | -28% | 3
COc1ccc(NC(=O)CSc2nc3c(c(-c4cccs4)c2C#N)CN(C)CC3)cc1OC | ? | 29µM* | -19% | -15% | ?
O=C(O)CC/C=C\CC[C@@H]1[C@@H](N2CCCCC2)[C@@H](O)C[C@@H]1OCc1ccc(-c2ccccc2)cc1 | ? | -16% | / | / | /
CCC(CO)Oc1cc(NCc2ccc(C(C)(C)C)cc2)c2ncn(C(C)C)c2c1 (configuration not stated) | 15µM* | 13µM* | ? | ? | 35
O=C(CSc1nc2ccccc2[nH]1)NC1CCCC1 | -12% | -2% | 15% | 6% | -2
CCOC(=O)c1ccc(NC(=O)CC2C(=O)OCCN2CC)cc1 (configuration not stated) | 21µM* | 21µM* | 15% | 23% | 0
C(=C\c1nc(-c2ccccc2)no1)/c1ccccc1 | 8% | -30% | 2% | 20% | -18
O=C1NN=C(c2ccc(Br)cc2)CC1c1ccc(Cl)cc1 (configuration not stated) | ? | ? | -14% | 0% | -85*
